Source: article PMC12136788
Whole data set: some 24,000 sequences, median “enrichment r” near 0.99, cut for the highest 2% near 3.7. A selection follows.

B1: chr14:66974463:66974464:+_ENSMUSG00000022044_ENSMUST00000074523|mus_hu|mus_mus_mus_hu_False|18_58 (ssRNA)
RNA: GGGAGUUCUACAGUCCGACGAUCUUGUAGGACGACUUAUUCAGGGGAUCGGCCAGGAAGCAGGAGCAGAACAAGGACACUAGUGGGAGCUCCUUCAUCUUCUCUUUGUAGGCAGCAAGAGUCAUGUUUCUGGGAUCUGGUGGCCAACAGAGGAUUGAGCAUCA
B2: chr5:125866394:125866395:-_ENSMUSG00000008348_ENSMUST00000136312|mus_hu|FALSE|FALSE (ssRNA)
RNA: GGGAGUUCUACAGUCCGACGAUCACAACUUUAUUGAAAGGAAAGUGCAAUGAAAUUUGUUGAAACCUUAAAAGGGGAAACUUAGACACCCCCCCUCAAGCGCAGGACCAAGUGCAGAGUGGACUCUUUCUGGAUGUUGUAGUCCAACAGAGGAUUGAGCAUCA
B3: 44041996_44042116_73_3pUTR_ENSMUSG00000034342_ENSMUST00000037644|mouse|control|control (ssRNA)
RNA: GGGAGUUCUACAGUCCGACGAUCUCGGCCGCGAGCGAGGGAAUGGAGCCGGGCGAGAAGGAGGGGCCUCUCCGGCAACCACCGCCGGCGCUCGCAGCCCAGGGAGUGAGAGGGAGGCGCCCGCCCUGAGGCGCGCCCCUGCGCCAACAGAGGAUUGAGCAUCA
B4: chr19:16212804:16212805:+_ENSG00000167460_ENST00000300933|hu_mus|hu_hu_hu_mus_False|78_78 (ssRNA)
RNA: GGGAGUUCUACAGUCCGACGAUCAACAAUUCUGGAGUGAAGGAAAGAUGUAACAUGCAAUUAAUUAAAAGCUCAGUCAGAAGGCACAUGGGCAACAAUGAUCACCCCAGCAUUCUCGCUUGGAAUGCUUAAAGACAAUCUGUUCAACAGAGGAUUGAGCAUCA
B5: chr14:54894545:54894546:-_ENSG00000100528_ENST00000216416|hu_mus|FALSE|FALSE (ssRNA)
RNA: GGGAGUUCUACAGUCCGACGAUCCUUCAUUGGUGGCGUUUUGCAUGCACUUAACUGGACCGAUUCUUCUGUGUUGUUCUAAGAGCUCACCAGAACAUAGAUCAUGCCGUAUAGGUAGUAAAAAAACGCUAGAAGGUAAAAAGCCAACAGAGGAUUGAGCAUCA
B6: chr12:96259795:96259796:+_ENSG00000139343_ENST00000266735|hu_mus|motif|central (ssRNA)
RNA: GGGAGUUCUACAGUCCGACGAUCGAGGACAUUAUUACACCUUAUUAGAACUUCGCCCAGAUGUCCAGACAGCGCCCCAUCGGUGUACUCUUCUGUAUUUGCAAGCUGCAUGUUCAUGUAGCCAUCCACGGAGACCAGGUAGCCCAACAGAGGAUUGAGCAUCA
B7: chr11:106117246:106117247:-_ENSMUSG00000020706_ENSMUST00000021048|mus_mus|motif|central (ssRNA)
RNA: GGGAGUUCUACAGUCCGACGAUCGCAGGCCUUACAAGUUAAAAGUAGAGGCUAGGAAGUAGAGUGCAAUAACUCGUAUCCGGAACGCUAGGAAGCAUCAACCAGAAGUUCUAUAUCUCUUCACAAAACUAGUGACCUCCAGUACAACAGAGGAUUGAGCAUCA
B8: chr7:20150648:20150649:-_ENSMUSG00000044709_ENSMUST00000117222|mus_mus|FALSE|FALSE (ssRNA)
RNA: GGGAGUUCUACAGUCCGACGAUCCUUGAAAGAAUAGGAAAUUAUGUCACUACAUCGAAGCAAGGCCUCGGCCUGUACACCUAUGGGAGUCUGCAGUUGGGAAACGUAGAAGUUGGCCACAUCCAGGUCUGUGGCUCCAAACUGCAACAGAGGAUUGAGCAUCA
B9: chr7:7679991:7679992:-_ENSG00000106399_ENST00000396682|hu_hu|hu_hu_hu_mus_False|18_58 (ssRNA)
RNA: GGGAGUUCUACAGUCCGACGAUCUGGGAUGAAUCUUUUCCAGCUUCCCCACGAAGCACACGGGCCGGUCGAUAUACUGAGCUAGCAUGCUGGCGUUGACGCGCGCUUUGGGGAGCUCCAUCAUGUCCUCCAUGAUUCUGCCGCCAACAGAGGAUUGAGCAUCA
B10: chrX:20248820:20248821:+_ENSMUSG00000001924_ENSMUST00000001989|mus_mus|mus_mus_mus_hu_True|48_58 (ssRNA)
RNA: GGGAGUUCUACAGUCCGACGAUCGGCGAAGUCCGUCACCACAAAGUCAGGUUCUGCCAGUGAGGCCACCAAGGAUUUAAAACUAAUCUUUUUCGGUACUUUGACCUGACUGACGAUGCCUCCACGGAUGUAGUCGGAGAAGUUCAACAGAGGAUUGAGCAUCA
B11: chr9:95013113:95013114:-_ENSG00000196305_ENST00000443024|hu_hu|hu_hu_hu_mus_False|78_78 (ssRNA)
RNA: GGGAGUUCUACAGUCCGACGAUCCUCAGUCAGAAAGGGCGUGUAAGGGGCCAUCAGUCUGCAAAGAGAAAGCAGGACACUGAACAGUGUCUCCAGAGCCAUGACACAGUCUUCCACCCCACUCUCACCCUUUAACCUCCUCCUCAACAGAGGAUUGAGCAUCA
B12: chr16:45382771:45382772:-_ENSMUSG00000022661_ENSMUST00000163230|mus_mus|mus_mus_mus_hu_True|48_88 (ssRNA)
RNA: GGGAGUUCUACAGUCCGACGAUCCUGGGUCAUGUUAUAAGACAAAUGGAUAGGGAGGGCAUGCUUCUCAAAAAAUGUGAGCUAUUGACUAAGACUAACAAUAUUUAUCUAGCUAUAAAAAUAAGUUAAAUGAAUAAGUUAAGACAACAGAGGAUUGAGCAUCA
B13: chrX:148369326:148369327:+_ENSMUSG00000025261_ENSMUST00000112622|mus_hu|FALSE|FALSE (ssRNA)
RNA: GGGAGUUCUACAGUCCGACGAUCCUUGUCUCGCAUUGAAUCAUUAGCUGUGCACAUCAACACAUUCCAAGCACAAAUUAAGAAAUGCAAACAGAACAAAAAAAUAUAUAUAUAUAUAAUUUUUUCCCCUAUCCAAAGGUUUCACAACAGAGGAUUGAGCAUCA
B14: 52112337_52131274_754_3pUTR_ENSMUSG00000022637_ENSMUST00000114471|mouse|control|control (ssRNA)
RNA: GGGAGUUCUACAGUCCGACGAUCAUCAAUGGUUGACUUCAGAGCCAUUGCUUCCAGGCCAGAGCUGAUCUGAUGGACCUCAUGCAGGCACUGUCUGAAGACUUUCCAUGGUACAAUAGUUUUGUCUCCAAAAAACUUCCUCCACAACAGAGGAUUGAGCAUCA
B15: chr18:56819859:56819860:+_ENSG00000166562_ENST00000588875|hu_mus|FALSE|FALSE (ssRNA)
RNA: GGGAGUUCUACAGUCCGACGAUCAACCUUGAUUACUCUGUGAACUAUCGGAAUGUCUCUUCCUUCAACCUUAAAAACAACUAUUUCACCAGCUCUGAUGGGGUCCUCCCGGAAAUUCGUGAGGAACAGCAGAUCUCCUCUGUGCAACAGAGGAUUGAGCAUCA
B16: 224577001_224577121_2655_3pUTR_ENSG00000162923_ENST00000295024|human|control|control (ssRNA)
RNA: GGGAGUUCUACAGUCCGACGAUCCGGGCAAGGCUAGAAUCCAUGAACCAAGCUGCAAAGAUCUCAAGCUAAAUAAGGCGGAAAGAUUUGGAGAAACAAAAGAAGGAAAUUCUUUCCUAUCCAAUGUAUACUCUUCAGACUAAUCAACAGAGGAUUGAGCAUCA
B17: chr2:62099399:62099400:-_ENSG00000115484_ENST00000544079|hu_hu|FALSE|FALSE (ssRNA)
RNA: GGGAGUUCUACAGUCCGACGAUCGUAGGAUUCCAUACCACUCAGUGUUCGUGAAUAUUCAGUUAAUCGUAGGGCCAACUCUAUUUCUGGAGCACCACCUCCUGCAAUAAGAGCCCUCUUCUUCACUAAACAACGAAUAACACACAACAGAGGAUUGAGCAUCA
B18: chr13:30086970:30086971:-_ENSG00000139514_ENST00000380752|hu_mus|FALSE|FALSE (ssRNA)
RNA: GGGAGUUCUACAGUCCGACGAUCAGGCCCUGUGUAGGCUGGGGAAGUGUGCUACCACUAGGCUACACGCCUGUCCAGCCCCACUAACUCUUCCAUUCUCAAGAAUCUUCCAAAGCAGAGGAAAGACAGGGCCAUCAGUCUACCCAACAGAGGAUUGAGCAUCA
B19: 101904251_101904371_108_5pUTR_ENSMUSG00000058655_ENSMUST00000169681|mouse|control|control (ssRNA)
RNA: GGGAGUUCUACAGUCCGACGAUCGGAGAGAGAACGCAAAGGACCCGGAUGAGGCAGUCACGUGAUUAUAGCGGGCGCGACGGGCUUGGAGACGUGAAACCAGGAGGGGGCGGGGAGCCGAGGACGGAGGCAGAAGGCGGGGCGCAACAGAGGAUUGAGCAUCA
B20: 125499526_125499646_756_3pUTR_ENSMUSG00000091337_ENSMUST00000164756|mouse|control|control (ssRNA)
RNA: GGGAGUUCUACAGUCCGACGAUCCUGUGAGACCAAAGAGGAACGAUUUGGUCUUUUUCUCCUCGCGAUUCUCAGGUUUAACACUCCUCCUUCCUCGAUUCUCCUUUUCCACAAUGCAUGGUCAUUCACUGUCCCGUCUUCUAUCAACAGAGGAUUGAGCAUCA
B21: 19967392_19969057_911_3pUTR_ENSMUSG00000002428_ENSMUST00000002502|mouse|control|control (ssRNA)
RNA: GGGAGUUCUACAGUCCGACGAUCUCCCAGAAUGGUGGUAGUUCUUUACUGUUCUCUCGUGCGAUCAUCCAAGCUAGAGCUUGUUUUUGGUGUGGAAGCAACGGUGUUUCAAUAGCCUCAGCUGGUUCCAUUUCAACAGUUCUACAACAGAGGAUUGAGCAUCA
B22: chrX:21990627:21990628:+_ENSG00000102172_ENST00000404933|hu_hu|FALSE|FALSE (ssRNA)
RNA: GGGAGUUCUACAGUCCGACGAUCCACCCGCCCAGUACUGUCCUGACUCAAUUCUUUCAUUCUUUCCUCUACUUUGUUCAAAAUACUGUCGAUCUCUUCUUUGCCUUGCGCAUCACCAUCAUAACUCUGAAGGUCCAGCAACACCAACAGAGGAUUGAGCAUCA

Each binder was assayed against T1, UNK ZnF1-3 (human, UniProt Q9C0B0 31-174) (assay: nsRBNS (natural sequence RNA bind-n-seq); RBNS binding buffer (assumed for nsRBNS): 25 mM Tris pH 7.5, 150 mM KCl, 3 mM MgCl2, 0.01% Triton X-100, 500 ug/ml BSA, 20 U/ml SUPERase-In, 4 C; UNK is unkempt and MSI1 is Musashi-1; names of the RNAs are library labels; protein concentration not given here; high values mean tight binding).
T1 sequence: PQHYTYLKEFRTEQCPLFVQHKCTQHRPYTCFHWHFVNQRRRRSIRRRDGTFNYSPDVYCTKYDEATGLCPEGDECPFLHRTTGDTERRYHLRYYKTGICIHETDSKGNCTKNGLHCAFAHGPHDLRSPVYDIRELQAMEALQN
B1 showed a binding signal of 2.28 enrichment R. B2 gave a binding signal of 1.57 enrichment R. B3 gave a binding signal of 0.497 enrichment R. B4 showed a binding signal of 1.31 enrichment R. With B5 the binding signal was 1.42 enrichment R. Work on B6 yielded a binding signal of 0.83 enrichment R. With B7 the binding signal was 1.8 enrichment R. For B8, the binding signal was 0.807 enrichment R. With B9 the binding signal was 0.939 enrichment R. B10 showed a binding signal of 1.04 enrichment R. With B11 the binding signal was 1.44 enrichment R. Work on B12 yielded a binding signal of 2.26 enrichment R. With B13 the binding signal was 0.406 enrichment R. In the case of B14, the binding signal is reported as 0.85 enrichment R. With B15 the binding signal was 0.758 enrichment R. Binder B16 has a binding signal of 1.48 enrichment R. B17 was tested, and the binding signal was 1.13 enrichment R. With B18 the binding signal was 1.02 enrichment R. B19 was tested, and the binding signal was 3.03 enrichment R. Work on B20 yielded a binding signal of 0.473 enrichment R. B21 showed a binding signal of 0.75 enrichment R. With B22 the binding signal was 0.997 enrichment R.
